Data published in PubChem BioAssay AID1159580 (chemical genetic matrix, 2015).
Screen size: about 5,500 compounds; about 2,000 (36%) were called active. About 18% were inconclusive and are not listed. No stated cut-off is given here; in the data, active means normalized growth mostly below about 0.91 (no sharp cut-off); inconclusive means no clear call, values can overlap the other calls; inactive means mostly above about 0.92. Some of the results follow.

Experiment: chemical genetic growth profiling, strain panel (AID 1159580);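 further: tested at 20 µM; growth read once vehicle control cultures reached saturation at 30 °C; 1 = growth at the plate median or of vehicle wells; lower values mean less growth of the strain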
Conditions: growth OD
[1] = S. cerevisiae deletion strains, locus YAL013W, strain DEP1, hits give low values
[2] = S. cerevisiae deletion strains, locus YBR229C, strain ROT2, hits give low values
[3] = S. cerevisiae deletion strains, locus YCL061C, strain MRC1, hits give low values
[4] = S. cerevisiae deletion strains, locus YDL101C, strain DUN1, hits give low values
[5] = S. cerevisiae deletion strains, locus YDL134C, strain PPH21, hits give low values
[6] = S. cerevisiae deletion strains, locus YDR150W, strain NUM1, hits give low values
[7] = S. cerevisiae deletion strains, locus YEL061C, strain CIN8, hits give low values
[8] = S. cerevisiae deletion strains, locus YGR078C, strain PAC10, hits give low values
[9] = S. cerevisiae deletion strains, locus YHR030C, strain SLT2, hits give low values
[10] = S. cerevisiae deletion strains, locus YHR087W, strain rtc3, hits give low values
[11] = S. cerevisiae deletion strains, locus YJR043C, strain POL32, hits give low values
[12] = S. cerevisiae deletion strains, locus YJR075W, strain HOC1, hits give low values
[13] = S. cerevisiae deletion strains, locus YLR039C, strain RIC1, hits give low values
[14] = S. cerevisiae deletion strains, locus YLR058C, strain SHM2 (second series), hits give low values
[15] = S. cerevisiae deletion strains, locus YLR085C, strain ARP6, hits give low values
[16] = S. cerevisiae deletion strains, locus YLR262C, strain YPT6, hits give low values
[17] = S. cerevisiae deletion strains, locus YML094W, strain GIM5, hits give low values
[18] = S. cerevisiae deletion strains, locus YMR219W, strain ESC1, hits give low values
[19] = S. cerevisiae deletion strains, locus YMR263W, strain SAP30, hits give low values
[20] = S. cerevisiae deletion strains, locus YNL153C, strain GIM3, hits give low values
[21] = S. cerevisiae deletion strains, locus YNL298W, strain CLA4 (second series), hits give low values
[22] = S. cerevisiae deletion strains, locus YNL322C, strain KRE1, hits give low values
[23] = S. cerevisiae deletion strains, locus YNR030W, strain Alg12, hits give low values
[24] = S. cerevisiae deletion strains, locus YPL055C, strain LGE1, hits give low values
[25] = S. cerevisiae deletion strains, locus YPL241C, strain CIN2, hits give low values
[26] = S. cerevisiae deletion strains, locus YPR135W, strain CTF4, hits give low values
[27] = S. cerevisiae strains, strain wild type, hits give low values
[28] = S. cerevisiae deletion strains, locus YJL187C, strain SWE1, hits give low values
[29] = S. cerevisiae deletion strains, locus YKL190W, strain CNB1, hits give low values
[30] = S. cerevisiae deletion strains, locus YGR229C, strain SMI1, hits give low values

Measured: normalized growth

O=[N+]([O-])c1ccc(N2CCOCC2)cc1
inactive: [1] 0.996 | [2] 1 | [3] 1.02 | [4] 1.06 | [5] 0.969 | [6] 1.05 | [7] 0.969 | [8] 1.03 | [9] 1.05 | [10] 0.937 | [11] 1.04 | [12] 0.978 | [13] 0.991 | [14] 0.976 | [15] 0.98 | [16] 0.962 | [17] 0.939 | [18] 0.992 | [19] 1.03 | [20] 1.03 | [21] 0.988 | [22] 0.965 | [23] 0.974 | [24] 0.971 | [25] 1.01 | [26] 1.02 | [27] 0.982

Cc1cc(=O)n(-c2ccc([N+](=O)[O-])cc2)[nH]1
inactive: [4] 0.955 | [6] 0.905 | [7] 0.958 | [14] 0.965 | S. cerevisiae deletion strains, locus YNL128W, strain TEP1, hits give low values 0.957 | [22] 0.989
active: [1] 0.509 | [2] 0.867 | [8] 0.927 | [9] 0.34 | [10] 0.8 | [28] 0.814 | [11] 0.718 | [12] 0.847 | [29] 0.726 | [13] 0.437 | [15] 0.592 | [16] 0.583 | [17] 0.84 | [18] 0.9 | [19] 0.85 | [20] 0.884 | [21] 0.821 | [23] 0.811 | [24] 0.69 | [25] 0.811 | [26] 0.504 | [27] 0.866

OCc1ccccc1-c1ccccc1
inactive: [1] 0.995 | [2] 0.984 | [3] 0.957 | [4] 0.941 | [5] 0.985 | [6] 0.924 | [7] 0.987 | [8] 0.985 | [30] 0.993 | [9] 0.984 | [10] 1.01 | [28] 1 | [11] 0.971 | [12] 1.02 | [29] 1.01 | [13] 0.952 | [14] 1.02 | [15] 1.03 | [16] 0.99 | [17] 0.959 | [18] 0.99 | [19] 0.987 | [20] 0.95 | [21] 1 | [22] 1.02 | [23] 0.994 | S. cerevisiae deletion strains, locus YOL006C, strain TOP1, hits give low values 0.997 | [24] 0.85 | [25] 0.988 | [26] 0.976 | [27] 1.01

O=C1C(SCCO)=C(SCCO)C(=O)c2ccccc21
inactive: S. cerevisiae deletion strains, locus YAL040C, strain CLN3, hits give low values 1.06 | S. cerevisiae deletion strains, locus YCL061C, strain MRC1 (second series), hits give low values 0.982 | [6] 0.981 | S. cerevisiae deletion strains, locus YDR363W, strain ESC2, hits give low values 0.966 | S. cerevisiae deletion strains, locus YER002W, strain NOP16, hits give low values 1.04 | [8] 0.982 | S. cerevisiae deletion strains, locus YNL175C, strain NOP13, hits give low values 0.988 | S. cerevisiae deletion strains, locus YNL197C, strain WHI3, hits give low values 0.99 | S. cerevisiae deletion strains, locus YNL224C, strain SQS1, hits give low values 0.985 | [25] 0.996
active: S. cerevisiae deletion strains, locus YMR307W, strain GAS1, hits give low values 0.751 | S. cerevisiae deletion strains, locus YOR083W, strain WHI5 (second series), hits give low values 0.858

O=C1c2ccccc2C(=O)N1CN(CCSc1ccccc1)CN1C(=O)c2ccccc2C1=O
inactive: [1] 1.01 | [2] 0.987 | [4] 0.992 | [6] 0.993 | [7] 0.987 | [8] 0.993 | [30] 1 | [9] 1.01 | [10] 0.986 | [28] 1.03 | [11] 1.01 | [12] 0.981 | [29] 1 | [13] 0.986 | [14] 1 | [15] 0.957 | [16] 1.07 | [17] 0.973 | [18] 0.992 | [19] 1.01 | [20] 1.01 | [21] 0.978 | [22] 0.994 | [23] 1 | [24] 0.995 | [25] 0.964 | [26] 1.05
